# Most compounds without a hit are left out; they make up all but 1.7% or so of the library.
# Mtb bLac sens: beta-lactam sensitization of Mtb H37Rv; 330,000 compounds, 0.27% hits; M. tuberculosis H37Rv growth with meropenem, percent inhibition; inhibition, % at 25 µM; call rule not given here;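 also: growth measured after seven days incubation then overnight dye step; 0% = bacteria only wells and 100% = bacteria with antibiotic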
# RecA splice inh: inhibitors of M. tuberculosis RecA intein splicing; P9WHJ3; cell-free RecA intein splicing, fluorescence; inhibition, % (concentration not given with the values); 290,000 compounds, 0.75% hits; AID 2221; in the data active = inhibition above about 30%; inconclusive = no clear call, values can overlap the other calls;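 also: 0% = vehicle wells and 100% = reference inhibitor control wells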
# Target sequence (P9WHJ3 whole entry, looked up, canonical isoform): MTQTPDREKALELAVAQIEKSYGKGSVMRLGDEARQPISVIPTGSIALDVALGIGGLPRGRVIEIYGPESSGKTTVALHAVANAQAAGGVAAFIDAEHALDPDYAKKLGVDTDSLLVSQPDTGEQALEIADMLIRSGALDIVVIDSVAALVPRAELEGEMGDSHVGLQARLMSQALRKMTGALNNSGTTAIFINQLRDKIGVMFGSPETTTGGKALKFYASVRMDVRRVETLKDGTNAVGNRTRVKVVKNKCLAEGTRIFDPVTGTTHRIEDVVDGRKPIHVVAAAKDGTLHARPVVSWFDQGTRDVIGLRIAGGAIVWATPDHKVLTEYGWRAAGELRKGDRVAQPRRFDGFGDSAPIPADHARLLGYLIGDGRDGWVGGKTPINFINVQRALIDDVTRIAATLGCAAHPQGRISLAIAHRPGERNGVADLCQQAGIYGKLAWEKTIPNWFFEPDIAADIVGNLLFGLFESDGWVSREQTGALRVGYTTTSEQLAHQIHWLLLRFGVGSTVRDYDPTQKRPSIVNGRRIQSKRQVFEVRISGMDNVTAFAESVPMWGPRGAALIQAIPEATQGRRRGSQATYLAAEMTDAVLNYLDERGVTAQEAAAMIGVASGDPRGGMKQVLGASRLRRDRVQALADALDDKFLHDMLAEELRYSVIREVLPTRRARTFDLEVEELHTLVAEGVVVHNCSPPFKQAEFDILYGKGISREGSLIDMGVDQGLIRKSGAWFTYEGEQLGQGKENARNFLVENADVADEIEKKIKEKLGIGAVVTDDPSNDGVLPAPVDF
# PfHsp40 rescue: restores yeast growth despite PfHsp40 toxicity | S. cerevisiae expressing PfHsp40, growth rescue, ATP luminescence | growth rescue, % at 12.5 µM | 340,000 compounds, 0.68% hits; in the data active = growth rescue above about 28%, passing the limit was not always enough; inconclusive = no clear call, values can overlap the other calls;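 also: yeast W303a lacking pdr1 and pdr3 grown in galactose medium; growth measured after three days at 30 °C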
# Mtb hypoxia inh: reduces hypoxia-regulated biosensor signal in M. tuberculosis; M. tuberculosis hypoxia-regulated fluorescent reporter, fluorescence; fluorescence inhibition, % (test concentration not listed); 300,000 compounds, 0.1% hits; in the data active = fluorescence inhibition mostly above about 23%, no sharp cut-off; inactive = mostly below about 17%
# CCHFV vOTU inh: blocks the CCHF virus ovarian tumor domain protease; CCHFV vOTU protease, Pep-AMC fluorescence; inhibition, % at 11.5 µM; 370,000 compounds, 0.55% hits; AID 651958; in the data active = inhibition above about 30%; also: 0% = vehicle wells with enzyme and 100% = no enzyme wells
# * hit, by the source's call; i = inactive; ? = inconclusive; nt = no result given.
SMILES,Mtb bLac sens,RecA splice inh,PfHsp40 rescue,Mtb hypoxia inh,CCHFV vOTU inh
COc1ccc(C=Nn2c(C3CCCCC3)n[nH]c2=S)c(OC)c1,nt,nt,nt,-3.1,nt
Cc1ccc(C(=O)Sc2cccccc2=O)cc1,100.5,1.4,698.3*,nt,12.7
O=C(COC(=O)c1ccccc1O)NC1CCCc2ccccc21 (stereo unspecified),3.4,nt,-0.9,32.6*,-8.6
C[C@]12C(=O)N(c3ccccc3)C(=O)N1[C@@H]1c3ccccc3OC[C@@H]1[C@H]2c1ccccc1,5.8,3.1,0.4,-4.0,2.7
O=C(CSCc1ccc(Cl)cc1)Nc1ccccc1O,66.8,3.8,-0.6,64.6*,-7.3
CSc1nc(-c2ccc(C)cc2)nc(C(Cl)Cl)n1,81.8,-1.7,0.5,78.4*,nt
Cc1cc(/C=N/n2c(COc3ccccc3C)nc3ccccc3c2=O)c(O)c([N+](=O)[O-])c1,13.6,25.2,56.8*,nt,0.0
O=C(NCCO)Nc1ccc2nsnc2c1,-6.5,nt,-1.4,-1.2,-44.4
COc1ccc(N=Nc2c(C)n[nH]c2C)cc1,2.0,1.6,0.2,6.9,6.2
CCC(=O)Nc1ccc2ccccc2c1,93.0,1.5,1.1,nt,-9.9
COc1cc(C=Nn2c(C)n[nH]c2=S)ccc1OCc1ccc(F)cc1,nt,nt,nt,6.6,nt
CCCCCCCCCC(=NO)c1ccccn1,nt,nt,nt,7.3,nt
Cc1nn(-c2ccccc2)c(N)c1Sc1cccc([N+](=O)[O-])c1,1.7,nt,0.0,-8.8,0.8
CC(C)n1c2ccccc2c2cc([N+](=O)[O-])ccc21,6.3,0.4,-1.8,nt,13.6
O=[N+]([O-])c1ccc(-c2cnc(SCc3ccccc3Cl)[nH]2)cc1,-9.7,4.4,149.3*,11.1,4.1
COc1cc(NS(=O)(=O)c2ccc(NC(=S)Nc3ccccc3)cc2)nc(OC)n1,8.0,-1.1,0.0,7.0,11.1
CN(C)c1ccc(Cc2cc3c(O)ccc(O)c3cc(Cc3ccc(N(C)C)cc3)c2=O)cc1,nt,nt,-0.9,nt,33.9*
O=C1C(Cc2ccccc2)Nc2ncnc(N3CCc4ccccc4C3)c2N1Cc1ccccc1 (stereo unspecified),2.0,nt,0.9,nt,nt
Nc1ncnc2c1nc(N1CCCCC1)n2C1OC(CO)C(O)C1O (stereo unspecified),nt,nt,nt,-5.2,nt
O=C(Nc1ccccc1-c1nnn(CC(=O)N2CCOCC2)n1)c1ccccc1F,-4.8,-0.2,41.8*,11.3,-3.2
COc1ccc(C=NNC(=O)CNC(=O)c2ccc(S(=O)(=O)N3CCOCC3)cc2)c(OC)c1,nt,nt,nt,1.2,nt
Cc1cc(Sc2nnc(/N=C/N(C)C)s2)c2ccccc2n1,89.5,36.4*,0.4,nt,-0.5
C#CCOCCOCCOCCNc1nc(N2CCN(C(=O)CCCCCCCCCCNC(=O)[C@H](CCCCN)n3cc(CCO)nn3)CC2)nc(N2CCN(C(=O)CCCCCCCCCCNC(=O)[C@H](CCCN=C(N)N)n3cc(C[C@@H](C)CC)nn3)CC2)n1,98.9,nt,-1.7,nt,nt
COC1=C/C(=C/c2c(N)n3nc(CC(=O)N4CCCC4)sc3nc2=O)C=CC1=O,-6.4,-3.6,-0.3,8.5,22.0
Oc1c(C(Nc2cccc(C(F)(F)F)c2)c2ccncc2)ccc2cccnc12 (stereo unspecified),91.3,-1.2,381.5*,-1.3,-4.6
SMILES,Mtb bLac sens,RecA splice inh,PfHsp40 rescue,Mtb hypoxia inh,CCHFV vOTU inh
O=C(c1cccc(COc2ccc(Cl)cc2Cl)c1)N1CCN(c2ccccn2)CC1,83.5,13.3,28.4*,-2.2,6.8
CC1CN=C(Nc2ccccc2)N1CC1CCC1 (stereo unspecified),nt,nt,nt,-1.6,nt
CCCC1CC(C)(c2csc(Nc3ccc(OCC)cc3)n2)OC1=O (stereo unspecified),-4.1,1.0,50.0*,nt,16.6
CCCOc1ccc(N2C(=O)CC(N3CCC(C(=O)OCC)CC3)C2=O)cc1 (stereo unspecified),3.6,-1.0,522.9*,4.6,-10.2
O=C(c1ccc([N+](=O)[O-])o1)N1CCN(Cc2ccccc2)CC1,-1.7,-7.3,-0.8,nt,-1.7
O=C(O)c1ccn2c(C(=O)c3ccc(Cl)cc3)c(-c3ccccc3)cc2c1,6.8,1.8,71.6*,nt,12.3
CC(=NNC(=S)N1CCN(C2CCCCCC2)CC1)c1ccccn1,nt,nt,81.2*,nt,3.8
O=[N+]([O-])c1ccc2[nH]c(O)c(N=Nc3ccc(F)cc3)c2c1,-6.0,0.3,-2.3,3.7,-12.2
CNC(=O)c1c(NC(=O)CS(=O)(=O)c2ccc(Cl)cc2)sc(C)c1C,-10.4,-1.5,-0.7,7.1,-4.2
COc1ccccc1Oc1cc(C#N)c(C#N)cc1-n1nnc2ccccc21,10.7,41.8*,0.7,1.3,9.3
COc1ccc2oc(=O)c(-c3csc(Nc4cccc(O)c4)n3)cc2c1,-5.5,-45.6,448.8*,8.6,9.5
CCCCCCCCCCCCCC(=O)NO,nt,nt,264.3*,nt,6.1
CCc1[nH]nc2c1C(Cc1ccccc1)C(C#N)=C(N)O2 (stereo unspecified),1.7,59.1*,-0.2,8.9,5.9
C=CCN1C(=O)NC(c2ccc(OC)cc2)(C(F)(F)F)S/C1=C(\C#N)c1nnc(N2CCOCC2)n1-c1ccccc1 (stereo unspecified),3.4,43.4*,0.6,6.1,9.2
Cc1ccc(N2C(=O)C(F)(F)C2c2ccccc2)cc1 (stereo unspecified),99.2,4.5,7.3,nt,7.8
CC(=O)C1=C(C)N(CC2CC2)C(=O)NC1c1ccccc1 (stereo unspecified),nt,nt,nt,8.4,nt
CC(Cc1cccs1)NC(=O)Nc1ccc(Cl)c(Cl)c1 (stereo unspecified),99.0,18.3,130.9*,-3.0,7.7
Cc1ccc(-c2nc3ccccc3c(=O)n2O)cc1,83.6,-3.0,131.9*,10.0,4.5
CCN1/C(=C/C=C/c2sc3ccccc3[n+]2CC)Sc2ccccc21,81.0,19.8,254.1*,nt,nt
Cc1cc(/C=N/n2cnnc2)c(C)n1-c1ccc(OCc2ccc(F)cc2)cc1,2.3,-1.1,103.4*,nt,3.6
Oc1ccc(/C=N/N(Cc2ccccc2)c2ccccc2)c(O)c1O,nt,17.6,41.7*,nt,11.1
COc1ccc(-c2nn(CCC#N)cc2C(=O)Nc2ccccc2Cl)cc1,-10.0,3.7,-1.0,13.3,-8.7
COc1cc(C=CC(=O)O)ccc1S(=O)(=O)N1CCCc2ccccc21,nt,nt,nt,5.6,nt
c1ccc2sc(NC3=NCCN3)nc2c1,7.0,15.0,186.3*,9.3,9.4
Cc1cc(C)n(-c2ncc3c(n2)N(CCO)CCOC3=O)n1,7.4,-2.0,0.4,5.0,0.6
SMILES,Mtb bLac sens,RecA splice inh,PfHsp40 rescue,Mtb hypoxia inh,CCHFV vOTU inh
COc1ccc(-c2coc3cc(OC4OC(CO)C(O)C(O)C4O)c(OC)cc3c2=O)cc1 (stereo unspecified),nt,nt,nt,8.5,nt
CC(=O)n1cc(C2C=C(C(N)=O)OC(OCc3ccc(CO)cc3)C2)c2ccccc21 (stereo unspecified),nt,nt,nt,17.9,nt
Cc1cc(C)c(S(=O)(=O)/N=C2/C=C(Sc3ncn[nH]3)C(=O)c3ccccc32)cc1C,9.5,nt,1.5,nt,118.1*
COc1ccc(C=NNc2cc(C)nc(N3CCOCC3)n2)c(OC)c1,nt,nt,nt,6.2,nt
C#CCOCCOCCOCCNc1nc(N2CCN(C(=O)CCCCCCCCCCNC(=O)[C@H](CCCCN)n3cc(C[C@@H](C)CC)nn3)CC2)nc(N2CCN(C(=O)CCCCCCCCCCNC(=O)[C@H](CCCCN)n3cc(C[C@@H](C)CC)nn3)CC2)n1,64.6,65.5*,20.2,nt,nt
CCOC(=O)c1cccc2c1-c1ccccc1/C2=N/O,1.3,9.3,232.6*,nt,7.6
